# Screening data from PubChem BioAssay.
# Only some compounds are listed: those with a hit (about 2.4% of all), similar ones and a draw of the others.
# D2 antagonist: antagonizes the human D2 dopamine receptor; 340,000 tested, 2% active; AID 485344; HEK293 TREx D2 cells, calcium flux, dopamine EC80; P14416; inhibition, % at 10 µM; in the data active = inhibition above about 30%; inactive = below that, where a call was filed; also: 0% is about no effect
# Target sequence (P14416 whole entry, looked up): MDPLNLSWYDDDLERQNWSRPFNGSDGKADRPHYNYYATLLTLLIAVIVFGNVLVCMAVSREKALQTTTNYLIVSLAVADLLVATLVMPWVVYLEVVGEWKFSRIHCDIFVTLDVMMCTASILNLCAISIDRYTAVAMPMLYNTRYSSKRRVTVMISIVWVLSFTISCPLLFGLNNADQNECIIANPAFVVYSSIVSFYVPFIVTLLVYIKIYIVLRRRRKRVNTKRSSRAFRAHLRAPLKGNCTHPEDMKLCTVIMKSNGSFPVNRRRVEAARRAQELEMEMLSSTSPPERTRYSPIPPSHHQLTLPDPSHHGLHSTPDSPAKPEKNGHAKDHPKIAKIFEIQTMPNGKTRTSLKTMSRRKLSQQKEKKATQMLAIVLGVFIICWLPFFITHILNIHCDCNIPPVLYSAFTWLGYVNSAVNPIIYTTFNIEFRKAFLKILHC
#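 Overnight-induced (tetracycline, 30 C) HEK293 T-REx cells carrying force-coupled D2 receive a no-wash calcium dye, then compound, then EC80 dopamine at 180 s; signals are read kinetically throughout.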
# D2 PAM-1: positively modulates the human D2 dopamine receptor allosterically. P14416. 340,000 tested, 0.34% active. potentiation, % at 10 µM. HEK293 T-REx D2, calcium flux, EC20 dopamine potentiation;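 active = potentiation over 3 SD above the plate norm, cut at about 30% in these data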; also: 0% is about no effect
#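 Tetracycline-induced HEK293 T-REx cells force-coupled to calcium signalling expressed D2; compounds were pin-added after a 10 s baseline, read kinetically 180 s, then an EC20 dopamine challenge followed with a further 180 s calcium read.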
# D2 ag-1: activates the human D2 dopamine receptor. AID 485358. activation, % at 2 µM. P14416. HEK293 T-REx D2 cells, calcium flux agonist mode. 340,000 tested, 0.53% active;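 active = activation over 3 SD above normal in the single-dose calcium agonist read, cut at about 30% in these data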; also: 0% is about no effect
#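 HEK293 Trex D2 cells, tetracycline-induced, o/n 30 C 5% CO2; no-wash Ca dye, RT 30–90 min; 10-cycle baseline, 23 nl cpd added, kinetic Ca read 180 s; agonist hits = positive Ca response.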
# D2 ag-2: agonists of human D2 dopamine receptor (beta-arrestin); DiscoveRx PathHunter D2 beta-arrestin, luminescence, 90 min; 100% = 57 uM dopamine signal; 360,000 tested, 0.084% active; activation, % (concentration not given with the values); P14416; in the data active = activation above about 40%; inconclusive = between about 15% and that limit
#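 DiscoveRx PathHunter D2 beta-arrestin cells (2,100/well) attached overnight, then compound-stimulated 90 min at 37 C in HBSS/10 mM HEPES/0.1% Tween-20 buffer; beta-galactosidase complementation read by luminescence after 1 h at ambient temperature. Dopamine 57 uM final (EC100) as control.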
# D2 PAM-2: human D2 receptor positive allosteric modulation. DiscoveRx D2 beta-arrestin cells, luminescence, 90 min; 100% = 57 uM dopamine signal. 360,000 tested, 0.23% active. AID 624464. potentiation, % (test concentration not listed); in the data active = potentiation above about 50%; inconclusive = mostly about 30% to 49%
#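 PathHunter beta-arrestin assay in DiscoveRx D2 cells. Compounds were added with an EC20 of dopamine (50 nM final) for 90 min at 37 deg C. Luminescence was read 1 h after detection reagent, with 57 uM dopamine as the EC100 control.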
# Starred values were filed as active, the others as inactive; u = inconclusive; x = no result given.
SMILES,D2 antagonist,D2 PAM-1,D2 ag-1,D2 ag-2,D2 PAM-2
CC(CN(C)C)CN1c2ccccc2CCc2ccccc21 (configuration not stated),73.5*,-23.6,4.1,-7.8,-5.0
CC1CN(CC(=O)Nc2ccc(Br)cn2)CC(C)O1 (configuration not stated),-19.5,12.6,2.1,2.5,2.3
COc1ccc(NC2=NCCCCC2)cc1,10.4,0.0,0.1,-2.1,-6.9
Cc1ccc(-n2ccnc(NCCc3ccc(S(N)(=O)=O)cc3)c2=O)c(C)c1,x,2.1,-0.3,x,x
COCCN1CC(O)=C(c2nc3ccccc3c(=O)[nH]2)C1=N,38.2*,15.6,0.4,-0.8,-0.7
CCc1ccc(N2CC(c3nnc(NC(=O)c4ccco4)s3)CC2=O)cc1 (configuration not stated),x,3.4,-1.2,x,x
COCCn1nnnc1C(c1cc2cccc(C)c2[nH]c1=O)N1CCN(c2ccccc2F)CC1 (configuration not stated),34.3*,-11.5,12.0,-1.0,-38.4
COc1ccc(C(=O)Nc2cccc(NC(=O)c3ccc(OC)c(OC)c3)n2)cc1OC,-3.9,4.5,-0.9,5.1,85.3*
c1ccc(CCc2nc(-c3ccccc3)no2)cc1,15.4,39.0*,1.5,-0.8,-10.8
CC(CCN1CCN(c2ccc(F)cc2)CC1)c1ccccc1 (configuration not stated),87.7*,-21.3,1.5,-4.9,-32.6
Cc1ccc(S(=O)(=O)NCCSc2ncccn2)cc1,86.4*,-34.0,0.3,-6.9,-4.2
O=C1CC(c2ccco2)CC(O)=C1C=NCCN1CCN(C2CC(=O)N(c3ccccc3)C2=O)CC1 (configuration not stated),-7.5,47.2*,-0.1,0.6,-1.4
O=C(CSC1=NS(=O)(=O)c2cc(F)ccc2N1)NCCc1ccccc1,23.8,-5.7,36.0*,-4.9,-19.3
CC1CCN(CCOc2ccc(OCc3ccccc3)cc2)CC1,30.9*,-36.5,2.0,-10.5,-33.9
COc1cccc(NC(=O)Cn2cc(S(=O)(=O)N3CCCC3)c(S(=O)(=O)N3CCCC3)c2)c1,x,5.4,-1.7,x,x
COc1ccc(N2CCN(C(=O)COC(=O)c3cccc(S(=O)(=O)Nc4cccc(C)c4)c3)CC2)cc1,40.2*,0.0,0.0,5.5,9.2
O=S(=O)(c1ccc2c(c1)OCO2)N1CCN(c2nnnn2-c2ccccc2)CC1,36.2*,25.6,0.7,-4.0,-7.0
CC(=O)N(CC#CCN(C(C)=O)c1ccccc1)c1ccccc1,x,x,x,-1.5,-16.0
CN(C)C(CNC(=S)Nc1cccc(Cl)c1)c1ccccc1 (configuration not stated),55.0*,x,0.4,-6.4,-18.2
Cc1cccc(N2CCN(C(=O)CNC(=O)C3CCCCC3)CC2)c1C,0.9,-3.8,0.6,2.5,14.2
Cc1ccc(S(=O)(=O)c2ccc([N+](=O)[O-])cn2)cc1,4.3,8.4,-0.1,-6.7,23.9
CN(CC(=O)Nc1ccc(OC(F)(F)F)cc1)C(=O)/C=C/c1cc2c(cc1[N+](=O)[O-])OCO2,79.9*,-21.8,0.1,-3.3,-4.6
CC(=O)Oc1ccc(Oc2ccc(-c3noc(C)n3)cc2)cc1,17.6,33.2*,0.0,0.5,-15.0
CN(C)c1cccc2c(S(=O)(=O)Nc3ccccn3)cccc12,-12.0,x,1.4,11.1,54.4*
c1ccc(COc2ccc(OCCCCN3CCCC3)cc2)cc1,-1.8,0.6,2.6,-6.3,-23.2
SMILES,D2 antagonist,D2 PAM-1,D2 ag-1,D2 ag-2,D2 PAM-2
O=C(N=NC(=O)c1ccc2c(O)n(C3CCCCC3)c(O)c2c1)c1cccnc1,-21.6,39.9*,1.0,-4.8,-8.4
CCCn1c(=O)c2sccc2n2c(CCCC(=O)N3CCN(c4cccc(C)c4C)CC3)nnc12,x,-5.3,0.2,x,x
Cc1ccccc1C1N(c2nccs2)C(=O)C2CCCN21 (configuration not stated),-2.7,-1.6,0.3,2.6,-6.0
O=C(NC1CCCCCCC1)c1cccnc1,-1.4,-1.7,-0.4,-3.5,-15.8
COc1cc(OC)c(NC(=O)c2cc3c(=O)oc4ccc(C)cc4c3s2)cc1Cl,x,-4.0,0.9,x,x
O=C(CCNS(=O)(=O)c1ccc(Br)s1)Nc1ccc(Br)cc1,x,x,-0.5,x,x
CCCCCCCCCCCNC(=O)c1ccoc1C,7.6,7.7,x,-2.8,-0.5
COc1ccc(-c2noc(CCC(=O)NCCCN3CCN(c4ccc(F)cc4)CC3)n2)cc1,95.3*,-20.5,0.9,-1.9,-3.5
